Bioassay records: PubChem, several laboratories
MIN6 prolif = inducers of beta-cell replication in MIN6 cells. MIN6 cells proliferation, ATPlite luminescence, 48 h; cells starved in 0.2% serum; 100% = growth in 10% serum. proliferation, % at 10 µM. 0.29% of 330,000 active. AID 2380;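 active means compounds whose signal lies at least 3.5 SD above the mean of all wells on their plate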;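 further: 0% = DMSO-treated cells in low-serum medium and 100% = 10% serum control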
SMARCA2 act = increases SMARCA2 function in MMTV reporter cells | MG213 cells, MMTV-luciferase reporter, dexamethasone, overnight | activation, % at 9.1 µM | 1% of 370,000 active; in the data active means activation above about 7.8%;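 further: 0% = vehicle wells and 100% = reference activator wells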
ALR inh = human ALR oxidase inhibition via reduced H2O2. P55789. purified ALR, DTT oxidation, H2O2 HRP-luminol luminescence. inhibition, % (no concentration beside the values). 3.8% of 290,000 active. AID 485317;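 active means mean replicate inhibition above about 79%, with every replicate also reaching it, limit read from the data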
Target sequence (P55789 whole entry, looked up): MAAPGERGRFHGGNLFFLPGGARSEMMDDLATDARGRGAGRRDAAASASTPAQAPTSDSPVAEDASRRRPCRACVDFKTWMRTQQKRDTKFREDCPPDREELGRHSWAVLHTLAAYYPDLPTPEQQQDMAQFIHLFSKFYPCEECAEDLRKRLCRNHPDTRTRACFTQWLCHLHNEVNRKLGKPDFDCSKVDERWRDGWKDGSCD
Granule exo inh = blocks lytic granule exocytosis; TALL-104 LAMP-1 surface exposure, flow cytometry; cells stimulated with thapsigargin and PMA; inhibition, % at 10 µM; 0.66% of 360,000 active;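 active means inhibition above about 55%, limit read from the data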
JMJD2C inh = inhibitors of human GASC-1 (JMJD2C) demethylase | 0.069% of 330,000 active | GST-JMJD2C(1-420) H3K9me3 demethylation, DELFIA europium | inhibition, % at 2.35 µM | AID 2099 | Q9H3R0;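 active means more than half of a compound's replicate wells show inhibition beyond 50%, single wells judged on their own value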;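 further: signal counts dimethyl H3K9 product captured on neutravidin plate; 0% = median of DMSO wells and 100% = 0.3 times that DMSO median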
Target sequence (Q9H3R0 1-420 limits assumed): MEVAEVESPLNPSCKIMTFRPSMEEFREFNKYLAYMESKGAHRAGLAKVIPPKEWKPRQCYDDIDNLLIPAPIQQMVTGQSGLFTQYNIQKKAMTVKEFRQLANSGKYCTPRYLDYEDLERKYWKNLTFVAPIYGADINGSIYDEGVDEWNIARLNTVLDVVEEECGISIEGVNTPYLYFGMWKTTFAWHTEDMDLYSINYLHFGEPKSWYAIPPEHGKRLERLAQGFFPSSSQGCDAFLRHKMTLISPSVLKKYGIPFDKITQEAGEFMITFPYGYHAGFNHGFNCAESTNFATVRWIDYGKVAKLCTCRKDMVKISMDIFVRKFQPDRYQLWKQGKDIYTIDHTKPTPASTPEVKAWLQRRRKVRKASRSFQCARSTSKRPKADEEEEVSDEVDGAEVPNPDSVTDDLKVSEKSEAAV
PfM18AAP inh = PfM18AAP enzyme inhibition; recombinant PfM18AAP, H-Glu-NHMec fluorogenic cleavage; inhibition, % at 7.35 µM; 1.2% of 290,000 active;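 active means inhibition above the campaign mean inhibition over all tested compounds plus 3 SD, cut at about 28% in these data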;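 further: 0% = plate median of test compound wells and 100% = 2 mM ZnCl2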
Granule exo CP1 = blocks lytic granule exocytosis; shares compounds with Granule exo inh; TALL-104 cells, LAMP-1 externalization, flow cytometry; stimulated with PMA plus thapsigargin; inhibition, % at 10 µM; 11% of 1,500 active; AID 651954; in the data active means inhibition above about 60%;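 further: 0% = stimulated vehicle wells and 100% = unstimulated wells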
The depositor's hits bear a star. A selection: hits, their analogues and other compounds. The true share with any hit is near 5.4%.

How did CCOc1cc(CNCc2ccccc2)ccc1OCc1ccc(Cl)cc1 do in these assays?
MIN6 prolif: -6.3; SMARCA2 act: -4.1; ALR inh: -5.3; Granule exo inh: 90.4*; JMJD2C inh: -17.6; PfM18AAP inh: 5.9; Granule exo CP1: 22.0

How did Cc1cc(C)n(-c2ccc(C(=O)O)cc2)n1 do in these assays?
MIN6 prolif: -2.4; SMARCA2 act: -2.9; ALR inh: -4.2; Granule exo inh: 5.6; JMJD2C inh: 5.4; PfM18AAP inh: 3.7

How did C=CCn1c(COc2ccccc2)nnc1SCC(=O)Nc1ccc(S(=O)(=O)Nc2cc(C)nc(C)n2)cc1 do in these assays?
SMARCA2 act: -1.7

How did OC(c1ccc(-c2ccccc2)cc1)c1ncc(-c2ccccc2Cl)[nH]1 (stereo unspecified) do in these assays?
SMARCA2 act: -0.2; Granule exo inh: 2.4

How did COC(=O)N/N=C/c1c[nH]c2ccccc12 do in these assays?
MIN6 prolif: -2.5; SMARCA2 act: -0.8; ALR inh: 41.8; Granule exo inh: -4.9; JMJD2C inh: -3.1; PfM18AAP inh: -13.9

How did c1ccc2c(c1)CCCN2Cc1nnnn1C1CCCC1 do in these assays?
MIN6 prolif: -1.5; SMARCA2 act: 1.5; ALR inh: -24.7; Granule exo inh: 1.2; JMJD2C inh: 7.0; PfM18AAP inh: -8.4

Results for CCOc1ccccc1Nc1cc(C)nc2ccc(C)cc12 ?
MIN6 prolif: -1.9; SMARCA2 act: -1.4; ALR inh: 22.3; Granule exo inh: 80.9*; JMJD2C inh: -10.1; Granule exo CP1: -6.9

What do the screens show for `CCOC(=O)C1CCCC12Nc1cccc3cccc(c13)N2` (stereo unspecified)?
SMARCA2 act: -2.7; Granule exo inh: 85.7*; Granule exo CP1: -14.0

What do the screens show for `C[C@H]1COc2c3ccccc3nn21`?
SMARCA2 act: 1.2

Results for COc1ccc(OCc2cc(C(=O)N3CCCCCCC3)no2)c(Cl)c1 ?
MIN6 prolif: 3.3; SMARCA2 act: 1.1; ALR inh: -4.2; Granule exo inh: -1.9; JMJD2C inh: 6.6; PfM18AAP inh: 2.6

How did COc1ccccc1C1CCN(Cc2cccc3ccccc23)CC1 do in these assays?
MIN6 prolif: -6.6; SMARCA2 act: -3.3; ALR inh: -66.6; Granule exo inh: 59.7*; JMJD2C inh: 29.4; PfM18AAP inh: 0.9; Granule exo CP1: -3.3

What do the screens show for `COc1ccccc1NC(=O)c1cc(S(=O)(=O)N2CCc3ccccc32)ccc1F`?
MIN6 prolif: -3.2; SMARCA2 act: -2.9; ALR inh: -9.5; Granule exo inh: 74.2*; JMJD2C inh: -12.3; PfM18AAP inh: 7.7; Granule exo CP1: -12.1

Results for CCOC(=O)[C@]12CCCC=C1N(CCCOC)C(=O)[C@@H]2CC(=O)NCc1ccc(OC)c(OC)c1 ?
SMARCA2 act: -2.4

Results for COc1ccc(-c2cc(NC(C)=O)c3ncc(-c4ccccc4)n3c2)c(OC)c1 ?
SMARCA2 act: -0.4; Granule exo inh: 94.0*; Granule exo CP1: 96.2*

How did O=C(NCc1ccc2c(c1)OCO2)C12CN(Cc3ccccc3)CC1C(c1cccc([N+](=O)[O-])c1)=NO2 (stereo unspecified) do in these assays?
MIN6 prolif: -4.6; SMARCA2 act: -0.6; ALR inh: -0.5; Granule exo inh: 100.1*; JMJD2C inh: 2.3; PfM18AAP inh: 15.8; Granule exo CP1: -4.5

Results for CCCCNC(=O)C[C@H]1C[C@@]2(C(=O)OC)C(=C[C@H](C(C)(C)C)O[C@@H]2C)N(Cc2ccc(Cl)cc2Cl)C1=O ?
SMARCA2 act: -5.4

What do the screens show for `COc1ccc(CN(C)CC2CCCN(CCc3ccc(F)cc3)C2)c(OC)c1OC` (stereo unspecified)?
MIN6 prolif: -4.4; SMARCA2 act: 4.5; Granule exo inh: 70.0*; JMJD2C inh: 25.4; PfM18AAP inh: 1.0; Granule exo CP1: -1.6

Results for CCN(CC)CCCC(C)NC(=O)c1c(NC(=O)c2ccccc2)sc2c1CCCC2 (stereo unspecified) ?
MIN6 prolif: -4.0; SMARCA2 act: 5.8; Granule exo inh: 77.8*; JMJD2C inh: 2.1; PfM18AAP inh: 4.0; Granule exo CP1: -2.6

How did COc1ccccc1CNc1nc(NCc2ccc3occc3c2)c2sccc2n1 do in these assays?
SMARCA2 act: -2.7; Granule exo inh: 92.8*; Granule exo CP1: 89.9*

How did OC(COC(c1ccccc1)c1ccccc1)CN1CCN(c2cccc(Cl)c2)CC1 (stereo unspecified) do in these assays?
MIN6 prolif: -6.5; SMARCA2 act: -1.1; Granule exo inh: 68.0*; JMJD2C inh: -9.2; PfM18AAP inh: -14.4; Granule exo CP1: -4.0

What do the screens show for `CCN(Cc1ccc(OC)c(COC)c1)CC1CCCN(CCc2cccc(F)c2)C1` (stereo unspecified)?
MIN6 prolif: -4.5; SMARCA2 act: 0.3; ALR inh: 0.5; Granule exo inh: 67.9*; JMJD2C inh: -15.8; PfM18AAP inh: -19.9; Granule exo CP1: -11.7

What do the screens show for `COc1ccccc1CNc1nc(NCCOc2ccccc2)c2sccc2n1`?
SMARCA2 act: -6.1; Granule exo inh: 56.4*; Granule exo CP1: 45.4

Results for COC(=O)C1=C(C)NC(C)=C(C(=O)OC)C1c1ccc(-c2cccc([N+](=O)[O-])c2)o1 ?
MIN6 prolif: -3.0; SMARCA2 act: -5.8; ALR inh: 6.8; Granule exo inh: 16.1; JMJD2C inh: 17.2; PfM18AAP inh: -18.5

What do the screens show for `COc1cccc(-c2cnc3c(NC(C)=O)cc(-c4ccccc4OC)cn23)c1`?
SMARCA2 act: -2.5; Granule exo inh: 75.9*; Granule exo CP1: 93.6*

What do the screens show for `COC(=O)[C@]12C[C@H](CC(=O)N3CCC(c4ccccc4)CC3)C(=O)N(Cc3ccc(Cl)cc3Cl)C1=C[C@H](C(C)C)O[C@@H]2C1CC1`?
SMARCA2 act: -2.9

What do the screens show for `S=c1[nH]nc(-c2ccc(Cl)cc2Cl)n1-c1ccc2c(c1)OCCO2`?
MIN6 prolif: 2.5; SMARCA2 act: -2.5; ALR inh: 68.5; Granule exo inh: 0.6; JMJD2C inh: -1.2; PfM18AAP inh: 7.2

Results for COc1ccc(CC(=O)NCC2CCN(C(=O)C(=O)c3cc4ccccc4o3)CC2)cc1 ?
SMARCA2 act: -2.0

Results for O=C(CSc1nc(C2CC2)nc2ccccc12)Nc1ccccc1 ?
MIN6 prolif: -0.5; SMARCA2 act: 6.2; ALR inh: -4.3; Granule exo inh: 77.5*; JMJD2C inh: 1.0; PfM18AAP inh: 1.9; Granule exo CP1: -4.1

What do the screens show for `CN1CCN(c2ncnc3scc(-c4ccccc4Cl)c23)CC1`?
MIN6 prolif: 3.6; SMARCA2 act: -4.7; ALR inh: -0.2; Granule exo inh: 3.2; JMJD2C inh: -8.5; PfM18AAP inh: 2.3
